# An excerpt weighted towards active compounds, which were near 0.86% of everything screened.
# APE1 inh: qHTS Assay for Inhibitors of the Human Apurinic/apyrimidinic Endonuclease 1 (APE1); 0.35% of 350,000 active; DNA repair nuclease/redox regulator APEX1 (Homo sapiens), P27695; AID 2517, 2012; Potency, µM (series often up to 65.8 µM), for the others: top-dose activity change, negative = inhibition, most hits filed as inhibitors; recombinant APE1, TAMRA/BHQ-2 abasic DNA cleavage fluorescence;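 also: plate controls were vehicle for no effect and reference inhibitor for full effect; nearly all actives have a fitted effect of over 55% in size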
#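 Compound pre-exposure to 0.75 nM APE1, 15 min at ambient temperature. Reaction initiated with 50 nM TAMRA/BHQ-2 THF substrate, read immediately in kinetic mode, 525 nm excitation, 598 nm emission.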
# RECQ1 helicase: qHTS Assay for Inhibitors of RecQ-Like Dna Helicase 1 (RECQ1) | ATP-dependent DNA helicase Q1 (Homo sapiens), P46063 | RECQ1 DNA unwinding, red fluorescence kinetic read | Potency, µM (top dose mostly 57.3 µM), inactives show at the top dose activity, negative = inhibition, most hits filed as inhibitors | 0.54% of 240,000 active | AID 2549, 2010;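 also: plate controls were vehicle for no effect and no enzyme for full effect; nearly all actives have a fitted effect of over 30% in size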
#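 50 nM RECQ1T1 preincubated 15 min with compound in Tris pH 8.0 buffer with MgCl2, DTT, Tween-20 and 2.5 ug/ml poly(dI-dC); started with 200 nM TAMRA/BHQ-2 forked duplex and 2 mM ATP. Unwinding read as fluorescence (525/598 nm), two reads 2 h apart.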
# FEN1 inhibitor: qHTS Assay for the Inhibitors of Human Flap endonuclease 1 (FEN1); Recombinant FEN1 flap cleavage, fluorescence, 15 min; Potency, µM (top dose mostly 114 µM), without a hit: at the top dose activity change, negative = inhibition, usual class: inhibitors; 0.35% of 390,000 active; AID 588795, 2011; also: nearly all actives have a fitted effect of over 65% in size
#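 FEN1 at 10 nM preincubated with compounds 15 min at room temperature, then flap DNA substrate added at 50 nM final. Signal read at 0 and 15 min; concentration-response fitted with four-parameter Hill equation.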
# BLM inh: qHTS Assay for Inhibitors of Bloom's syndrome helicase (BLM). RecQ-like DNA helicase BLM (Homo sapiens), P54132. recombinant BLM DNA unwinding, fluorescence dequenching. Potency, µM (top dose mostly 56.1 µM), for inactives: at the highest dose activity change, negative = inhibition, usual class: inhibitors. 0.2% of 350,000 active. AID 2528, 2010;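 also: plate controls were vehicle for no effect and no enzyme for full effect; nearly all actives have a fitted effect of over 35% in size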
# GLS inhibitor: qHTS for Inhibitors of Glutaminase (GLS); Glutaminase kidney isoform, mitochondrial (Homo sapiens), O94925; GLS enzymatic activity, qHTS titration; Potency, µM (doses to about 45.5 µM), inactives show at the highest dose activity change, negative = inhibition, most hits filed as inhibitors; 0.21% of 410,000 active; AID 624170, 2012
#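 Read-out is an Amplex red fluorescence increase coupled through glutamate oxidase and HRP, measured before and after 30 min room-temperature incubation. hKGA is in 45 mM KH2PO4 (pH 8.2) with 0.02% Tween-20; glutamine added as 1mM solution.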
# PGK inhibitor: qHTS Assay to Find Inhibitors of Phosphoglycerate Kinase | 0.043% of 380,000 active | Potency, µM (titrated, usually from 57.5 µM), inactives show top-dose activity change, negative = inhibition, actives largely listed as inhibitors | Phosphoglycerate kinase, glycosomal (Trypanosoma brucei brucei), P07378 | AID 602233, 2012 | PGK/GAPDH coupled, Kinase-Glo luminescence, 60 min; also: nearly all actives have a fitted effect of over 60% in size
# Target sequence (P07378 whole entry, looked up): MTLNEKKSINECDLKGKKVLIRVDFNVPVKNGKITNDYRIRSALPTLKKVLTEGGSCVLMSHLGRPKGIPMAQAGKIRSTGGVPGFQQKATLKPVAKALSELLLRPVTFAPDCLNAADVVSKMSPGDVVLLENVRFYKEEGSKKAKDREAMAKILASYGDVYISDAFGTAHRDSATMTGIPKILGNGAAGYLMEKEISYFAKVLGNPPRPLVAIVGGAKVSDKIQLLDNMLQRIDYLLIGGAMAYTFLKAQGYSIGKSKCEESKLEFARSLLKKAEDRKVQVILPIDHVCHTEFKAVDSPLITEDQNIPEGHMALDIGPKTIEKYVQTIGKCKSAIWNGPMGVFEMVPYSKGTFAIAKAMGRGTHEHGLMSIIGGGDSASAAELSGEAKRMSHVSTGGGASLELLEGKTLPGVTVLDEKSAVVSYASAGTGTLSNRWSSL
#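 Recombinant glycosomal PGK reaction used 1,3-bisphosphoglycerate generated in-well by GAPDH (100nM final) in 100mM TEA pH 7.6, 5mM MgCl2, 0.01% Tween-20. After 60 minutes at room temperature, ATP was read by Kinase-Glo Plus luminescence end-point.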
# * = called active by the depositor; i = inactive; ? = inconclusive; nt = not tested or not shown; ! = a repeat was not active; [ ] = dose if it differs, or a comment. Calls follow the shape of the dose curve; as a rule, active = well fitted curve in the direction sought with a large enough effect; inconclusive = small, poorly fitted or top-dose-only effect, or another doubt; inactive = no such curve, though single readings can be large; an effect the other way counts as inactive or inconclusive. Unless noted, % is scaled to controls: 0 for no effect and ±100 for the full control effect; potency is read from the fitted curve at half-maximal effect.
SMILES,APE1 inh,RECQ1 helicase,FEN1 inhibitor,BLM inh,GLS inhibitor,PGK inhibitor
CC1(C)OC(c2ccccc2)=C/C(=C/C=C2C(=O)NC(=O)NC2=O)O1,-3.6%,25.1µM*,-6.0%,-15.3%,-22.1%,?
CCn1ncc(-c2ccnc3cc(C(=O)O)nn23)c1C,-4.0%,-8.5%,-5.5%,?,3.16µM*,?
COC(=O)[C@@H]1[C@H]2CC[C@@H](C[C@H]1OC(=O)c1ccccc1)N2C,-3.3%,nt,nt,nt,nt,nt
NC1CCCCC1N (centres undefined),-1.7%,-9.7%,nt,-4.7%,nt,nt
ClC1=C(Cl)[C@]2(Cl)[C@@H]3[C@@H]4C[C@@H]([C@H]5O[C@@H]45)[C@@H]3[C@@]1(Cl)C2(Cl)Cl,nt,nt,nt,nt,5.6%[99.4 µM],nt
CCNC(C)Cc1ccc2c(c1)OCO2 (centres undefined),nt,nt,nt,nt,-0.9%[99.4 µM],nt
CN1/C(=C\C=C\C2=[N+](C)c3ccc4ccccc4c3C2(C)C)C(C)(C)c2ccccc21,28.2µM*,28.2µM*,nt,31.6µM*,nt,nt
COc1cc2c(cc1O)C[C@H]1c3c(cc(OC)c(O)c3-2)CCN1C,?,25.1µM*,nt,-22.6%,nt,nt
O=C1NC(=O)N(c2ccccc2)C(=O)/C1=C/c1ccc2c(c1)Cc1ccccc1-2,-2.5%,-2.1%,nt,3.9%,nt,nt
CCn1nc(-c2ccccc2)nc2c(=O)n(C)c(=O)nc1-2,?,-24.9%,-12.4%,1.41µM*,6.4%,?
Cc1cc(/C=C2\C(=O)NC(=O)N(c3ccc(F)cc3)C2=O)c(C)n1-c1ccc(C(=O)O)cc1,3.1%,i,-5.6%,-0.6%,-7.0%,-7.5%
COc1cc(CC(C)N)c(OC)cc1Br (centres undefined),nt,nt,nt,nt,4.4%,nt
Cn1nc(-c2ccccc2)nc2c(=O)n(C)c(=O)nc1-2,nt,nt,-19.9%,nt,nt,nt
ClCCN(CCCl)c1ccc(C=Nc2ccc(/C=C/c3ccncc3)cc2)cc1,nt,nt,-6.6%,nt,nt,nt
CCCCC/C=C\C/C=C\C/C=C\C/C=C\CCCC(=O)NCC(=O)O,?,3.55µM*!,?,-12.2%,-2.2%[4 µM],nt
Cc1nc2c(=O)n(C)c(=O)nc-2n(C)n1,-1.1%,i,15.2%,0.794µM*,-7.0%,?
CC1Oc2cc3c(-c4c(O)cc(O)c5c(O)c6c(cc45)OC(C)C(C)C6=O)c(O)cc(O)c3c(O)c2C(=O)C1C (centres undefined),?,25.1µM*,14.1µM*,-24.2%,7.94µM*,-1.6%
Cc1ccc(-n2c(O)c(/C=N/N3CCCCC3c3cccnc3)c(=O)[nH]c2=S)cc1 (centres undefined),-6.4%,31.6µM*,-1.2%,-5.3%,24.6%,7.4%
COC12c3ccccc3-c3ccccc3C1C(C(=O)O)C2C(=O)O (centres undefined),nt,nt,nt,nt,17.8µM*,nt
CC1OC(O[C@H]2C[C@@H](O)[C@]3(CO)[C@H]4[C@H](O)C[C@]5(C)[C@@H](C6=CC(=O)OC6)CC[C@]5(O)[C@@H]4CC[C@]3(O)C2)C(O)C(O)C1O (some centres undefined),nt,nt,5.8%,nt,nt,nt
C#C[C@]1(OC(=O)CCCCCC)CC[C@H]2C3CCC4=CC(=O)CC[C@@H]4[C@H]3CC[C@@]21C (some centres undefined),nt,nt,nt,nt,-2.4%,nt
COc1ccccc1N1C(=O)NC(=O)/C(=C/c2ccc3c(c2)Cc2ccccc2-3)C1=O,-3.3%,-8.6%,79.4µM*,-0.4%,-2.8%,-15.7%
[Cd+2].[Cl-].[Cl-],0.794µM*,35.5µM*,nt,nt,nt,nt

# Screens as filed in PubChem BioAssay.
